Common to all, as to experiment: NCI-60 one-dose screen, 48 h (100 = growth as untreated, 0 = no growth, -100 = all killed)
Experiment [1] has as its system NCI-H23 lung. As to conditions: 10 µM unless noted.
Experiment [2] concerns NCI-H226 lung. As to conditions: 10 µM unless noted.
The test system of experiment [3] is NCI-H322M lung. To be noted: 10 µM unless noted.
Experiment [4] has as its system HOP-62 NSCLC. As to conditions: 10 µM unless noted.
For experiment [5], the system named is NCI-H460 lung. As to conditions: 10 µM unless noted.
Experiment [6] relates to HOP-92 NSCLC. As to conditions: 10 µM.
For experiment [7], the system named is NCI-H522 lung. As to conditions: 10 µM unless noted.
Experiment [8] has as its system A549/ATCC NSCLC. To be noted: 10 µM unless noted.
For experiment [9], the system named is 786-0 renal. To be noted: 10 µM unless noted.
Experiment [10] has as its system COLO 205 colon. To be noted: 10 µM unless noted.
The test system of experiment [11] is DU-145 prostate. As to conditions: 10 µM unless noted.
The test system of experiment [12] is K-562 leukemia. As to conditions: 10 µM unless noted.
The subject of experiment [13] is MALME-3M melanoma. To be noted: 10 µM unless noted.
In experiment [14] the test system is MDA-MB-231 breast. To be noted: 10 µM unless noted.
The subject of experiment [15] is SF-268 CNS. As to conditions: 10 µM unless noted.
For experiment [16], the system named is SF-295 CNS. As to conditions: 10 µM unless noted.
Experiment [17] deals with SF-539 CNS. To be noted: 10 µM unless noted.
Experiment [18] concerns UACC-257 melanoma. To be noted: 10 µM unless noted.

SMILES strings stand for the structures. About 83,000 compounds went through this panel and 20% of them were active in at least one assay; those are over-represented in the sample as a whole.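 Testing used 96-well plates and a 48-hour single-concentration exposure. Example: -40 means 40% of the starting cells died.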 Unmarked numbers belong to inactive results. Calls of active or inactive are those of the source. Rule for the calls: active = growth percent below 10; inactive = the rest.

As for `CS(=O)(=O)Nc1cc(-c2ccc3ncc(C#N)c(Nc4cccc(Cl)c4F)c3c2)cnc1Cl`, the growth is 8.28% (active) in [1]; 10.4% in experiment [2]; -10.2% (active) in [3]; -8.87% (active) in experiment [4]; 6.34% (active) in experiment [5]; -25% (active) in experiment [6]. Moreover, the growth is 1.54% (active) in experiment [7]; 4.61% (active) in experiment [8]; 4.98% (active) in [9]; -74.5% (active) in [10]; 11.9% in experiment [11]; 21.8% in [12]. Moreover, the growth in experiment [13] was -32.5% (active); in experiment [14], -8.64% (active); in experiment [15], -10.1% (active); in experiment [16], -10.9% (active); in [17], -24.4% (active); in experiment [18], 2.63% (active).
Regarding `COc1ccc2c(c1)c(CC(=O)[Se]CCC#N)c(C)n2C(=O)c1ccc(Cl)cc1`, the growth was 3.36% (active) in experiment [1]; -53.6% (active) in experiment [2]; -3.57% (active) in experiment [3]; -48.1% (active) in experiment [4]; 1.16% (active) in experiment [5]; -67.8% (active) in experiment [6]. Further, the growth was -8.61% (active) in experiment [7]; 2.64% (active) in [8]; -45.3% (active) in [9]; 88.4% in experiment [10]; 6.8% (active) in experiment [11]; 21.2% in [12]. For the same compound, the growth is -68.3% (active) in experiment [13]; -13.8% (active) in experiment [14]; -30.7% (active) in [15]; -82.9% (active) in experiment [16]; -63.9% (active) in [17]; 6.66% (active) in [18].
In the case of `COc1c(N2CC3CCCNC3C2)c(F)cc2c(=O)c(C(=O)N/N=C/c3c[nH]c4ccccc34)cn(C3CC3)c12` (centres undefined), the growth in [1] is 102%; in [2], 107%; in experiment [3], 105%; in experiment [4], 109%; in [5], 107%; in experiment [6], 79.6%. Moreover, the growth in experiment [7] is 107%; in experiment [8], 102%; in [9] it was 95.1%; in [10], 107%; in experiment [11] it was 104%; in [12] it was 3.26% (active). Also, the growth in experiment [13] was 118%; in [14], 95.3%; in experiment [15], 91.9%; in experiment [16] it was 110%; in [17], 88.2%; in experiment [18], 121%.
For the compound `CCCCCc1ccc(S(=O)(=O)Nc2cc(-c3csc(NC(=O)CN4CCN(C)CC4)n3)ccc2OC)cc1`, the growth in experiment [1] is 49.8%; in experiment [2], 74.6%; in experiment [3], 5.27% (active); in [4], 60.3%; in experiment [5], -61.5% (active); in experiment [6] it was 22.1%. Also, the growth in [7] is -51.9% (active); in experiment [8] it was 15.1%; in experiment [9], -75% (active); in [10], -57.6% (active); in experiment [11], 22.1%; in experiment [12], -27.9% (active). Besides, the growth in experiment [13] was -84.6% (active); in [14] it was -38.1% (active); in experiment [15], -24.5% (active); in experiment [16] it was -68.2% (active); in experiment [17] it was -80.8% (active); in experiment [18] it was -49.2% (active).
With `CCOc1ccccc1NC1=C(Cl)C(=O)c2nc(C)ccc2C1=O`, the growth in experiment [1] was -67.8% (active); in [2], 17.6%; in [3], 28.8%; in experiment [4], 84.3%; in experiment [5], 12.1%; in [6], -89.2% (active). In addition, the growth is -43.5% (active) in experiment [7]; 59.1% in [8]; -88.2% (active) in experiment [9]; 99.2% in experiment [10]; -85% (active) in [11]; 1.26% (active) in [12]. Moreover, the growth is -71.4% (active) in experiment [13]; -63.6% (active) in experiment [14]; 32.8% in experiment [15]; 90.7% in experiment [16]; -37.3% (active) in experiment [17]; -88.3% (active) in [18].
For `CCn1c(SCC(=O)Nc2cccc(C(=O)/C=C/c3ccccc3Cl)c2)nc2ccccc2c1=O`, the growth in experiment [1] was 69.5%; in [2], 81.9%; in experiment [3], 90.5%; in [4], 93.7%; in [5], 95.7%; in experiment [6], 72.7%. The growth in experiment [7] is 85.3%; in [8] it was 78.6%; in [9] it was 95.6%; in experiment [10], 114%; in experiment [11] it was 77.8%; in [12] it was 53%. For the same compound, the growth was 103% in experiment [13]; 87.1% in experiment [14]; 88% in experiment [15]; 91.4% in experiment [16]; 90.4% in experiment [17]; 110% in [18].
Take `CCc1nn2c(C)cc(C)nc2c1Cc1ccc(/C=C/CN2CCN(CCOCCOCCN3CCN(C/C=C/c4ccc(Cc5c(CC)nn6c(C)cc(C)nc56)cc4)CC3)CC2)cc1`: the growth in experiment [1] is 26.2%; in [2], 67.9%; in experiment [3], 7.19% (active); in [4], 18.7%; in [5] it was -63.8% (active); in [6], -5.1% (active). Further, the growth was -47.9% (active) in experiment [7]; 11.7% in experiment [8]; -79.3% (active) in experiment [9]; -48.5% (active) in experiment [10]; -31.6% (active) in [11]; -51.2% (active) in experiment [12]. Also, the growth in experiment [13] is -92.4% (active); in [14], -66.2% (active); in experiment [15], -53.8% (active); in experiment [16] it was -52.7% (active); in experiment [17], -83.7% (active); in [18], -67.6% (active).
Take `CC(=O)c1cc(C(=O)c2ccc(Br)cc2)n2cc(C)cc(C)c12`: the growth in [1] was 102%; in [2], 86.4%; in experiment [3], 100%; in experiment [4], 85.6%; in experiment [5] it was 88.7%; in experiment [6], 99%. In addition, the growth in experiment [7] is 85.3%; in [8], 97.1%; in experiment [9] it was 89.4%; in experiment [10], 97.7%; in experiment [11], 94.8%; in experiment [12], 93.1%. Further, the growth in experiment [13] was 111%; in experiment [14], 90%; in [15], 89.7%; in experiment [16] it was 96%; in experiment [17], 88.4%; in experiment [18] it was 105%.
